# Sampled rows, rich in hits. Any-hit rate of the full collection: about 4.1%.
# FAS TE block – inhibitors of human fatty acid synthase thioesterase domain; P49327; recombinant FAS-TE, OMFH fluorogenic substrate, fluorescence endpoint; inhibition, % at 15 µM; 360,000 compounds, 0.67% hits;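 active means compounds whose normalised, plate-corrected inhibition of enzyme fluorescence in the single-dose primary screen is 50% or more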
# beta cell repl – inducers of beta-cell replication in MIN6 cells. MIN6 cells proliferation, ATPlite luminescence, 48 h; cells starved in 0.2% serum; 100% = growth in 10% serum. proliferation, % at 10 µM. 330,000 compounds, 0.29% hits. AID 2380;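 active means compounds whose signal lies at least 3.5 SD above the mean of all wells on their plate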
# pCIP destab – p/CIP protein destabilization | Q05BA5 | 290,000 compounds, 0.01% hits | F442A p/CIP-EGFP cells, EGFP fluorescence, 16 h | decrease of EGFP signal, % at 10 µM;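 active means EGFP signal decrease of at least 30% at 10 µM or well 3 SD below plate mean, unless failing retest; inactive means the rest, including hits failing retest or dose response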
# GRIN3A LBD mod – NR3A (human) ligand-binding domain modulation | NR3A LBD differential scanning fluorimetry, Tm shift; 0% = protein alone, 100% = glycine-bound protein | 340,000 compounds, 2.5% hits | Tm shift relative to glycine control, % at 25 µM;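 active means melting temperature shift of at least 10% of the positive control shift, at one fixed dose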
# MPTP inh – blocks calcium-induced mitochondrial swelling. 360,000 compounds, 1.4% hits. inhibition, % at 10 µM. isolated mouse mitochondria, Ca2+ swelling absorbance, 30 min;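 active means inhibition of 50% or more, scaled per plate between neutral and stimulator controls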
# FAS-TE conf – FAS thioesterase (human) inhibition, confirmation | inhibition, % at 15 µM | recombinant FAS-TE, OMFH fluorogenic substrate, fluorescence | shares compounds with FAS TE block | 2,300 compounds, 45% hits | AID 624325;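 active means compounds inhibiting the enzyme by at least 50% at 15 µM in any one of the replicates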
# Hits are given with their value; . = inactive; / = not tested or not shown.
SMILES,FAS TE block,beta cell repl,pCIP destab,GRIN3A LBD mod,MPTP inh,FAS-TE conf
Cc1ccc(C(=O)NCCNc2ncc(C(F)(F)F)cc2Cl)cc1[N+](=O)[O-],55,.,.,.,.,60
CCc1nc2ccc(C(=O)Nc3cccc(OC)c3)cn2c1N(CC)Cc1cccc(Br)c1,.,/,/,/,.,/
COC(=O)Cn1c(=NC(=O)c2ccc(S(=O)(=O)N3CCOCC3)cc2)sc2cc(S(N)(=O)=O)ccc21,.,.,.,.,.,/
CCN(Cc1ccccc1)C(=O)COC(=O)c1cc(Cl)nc(Cl)c1,54.9,.,.,.,.,65.6
Cc1[nH][nH]c(=O)c1C(c1ccc(-c2cccc(Cl)c2)o1)c1c(C)[nH][nH]c1=O,54,.,.,.,.,.
CCCC12CN(C(=O)c3ccc([N+](=O)[O-])cc3)CC(C)(CN(C(=O)c3ccc([N+](=O)[O-])cc3)C1)C2=O,55,.,.,.,.,62
CC(C)CCNC(=S)Nc1ccccn1,.,.,.,.,.,/
Cc1ccc(C(=O)NCCc2cccc(Cl)c2)cc1[N+](=O)[O-],52,.,.,.,.,.
CCOc1ccc(-c2c(C(=O)N/N=C/c3cccs3)nnn2-c2nonc2N)cc1,.,.,.,.,.,/
CC1(C(=O)N2CCCCC2)CCN1C(=O)c1ccccc1CCc1ccccc1 (stereo not given),.,/,/,/,.,/
COc1ccc(S(=O)(=O)N(C)C)cc1NC(=O)[C@H](Cc1ccccc1)N1C(=O)c2ccccc2C1=O,65,.,.,.,.,.
Cn1nc(-c2ccccc2)nc1-c1ccccc1,.,.,/,.,.,/
COc1ncc(-c2ccc(N3C(c4ccc([N+](=O)[O-])cc4)=Cc4ccccc4C3CC(C)=O)cc2)cn1 (stereo not given),.,/,/,/,.,/
Cc1ccc([C@H]2C[C@@H](n3cc(-c4ccc(F)cc4)nn3)[C@H](O)CN2C(=O)C2CCCCC2)cc1,.,/,/,/,.,/
CNS(=O)(=O)c1ccc2c(c1)C(=O)c1cc(S(=O)(=O)NC)ccc1CC2,82,.,/,.,.,91
C[C@@]12C(=O)Nc3ccc(Cl)cc3C(=O)N1[C@H]1c3cc(Br)ccc3OC[C@@H]1[C@@H]2c1ccccc1,91,.,/,.,.,.
CS(=O)(=O)c1ccc(Cl)c(NC(=O)CSc2nnc3n2CCCCC3)c1,.,/,/,/,.,/
C=CCOC(=O)COc1ccc2c(C)c(C)c(=O)oc2c1,.,.,.,.,.,/
CCCCCCCCCCCCN1[C@@H](CC(=O)O)c2cc(F)ccc2S1(=O)=O,59,.,/,.,.,75
Cc1cccc(NC(=O)c2nc[nH]c2C(=O)N[C@@H](CCCCNC(=O)OC(C)(C)C)C(=O)OC(C)(C)C)c1,90,.,.,.,.,55
O=C(CN1CCN(c2cccc(Cl)c2)CC1)Nc1ccc([N+](=O)[O-])cc1C(=O)Nc1ccccc1F,60,.,.,.,.,.
CN(C)c1ccc(C(C(=O)NCC2CCCO2)N(Cc2ccco2)C(=O)c2snc(C(N)=O)c2N)cc1 (stereo not given),.,.,.,.,.,/
COc1ccc(-c2csc(C(C)(O)c3ccc(OC)cc3)n2)cc1 (stereo not given),.,/,/,/,.,/
CC(=O)Nc1cccc(/C(C)=N/NC(=O)c2ccc(NS(=O)(=O)c3cccs3)cc2)c1,.,.,.,.,.,/
O=C(Cn1cnc2ccccc2c1=O)Nc1ccc2c(c1)OCO2,.,.,.,.,.,/
O=C(NNC(=O)c1cccc2ccccc12)c1cccc(Br)c1,.,/,/,.,.,/
O=C(Nc1ccccc1)C1Cc2c(-c3ccc(Cl)cc3)ccnc2O1 (stereo not given),.,/,/,/,.,/
CCCCn1c(=N)n(CC(O)COc2ccc(C)cc2)c2ccccc21 (stereo not given),.,.,.,.,.,/
COc1ccc(S(=O)(=O)N2CCOCC2)cc1NC(=O)c1cccc2c(=O)c(C)c(-c3ccccc3)oc12,93,.,.,.,.,.

# From PubChem
